The results in this text go back to PubChem BioAssay (Tox21).

Test [1] is described as follows: Nuclear factor erythroid 2-related factor 2/antioxidant responsive element (Nrf2/ARE) small molecule agonists: qHTS cell viability counter screen in human keratinocytes (AID 1919968; active means well fitted curve in the direction sought with a large enough effect in the repeat runs; an effect the other way counts as inactive or inconclusive; further: nearly all actives have a fitted effect of over 55% in size; further: potency means the concentration at half of the fitted maximal effect). Summed up: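 Cytotoxicity was multiplexed with the Nrf2/ARE luciferase assay in the same wells. Stably transfected HaCaT keratinocytes were treated with test compounds for 23 h at 37 C. Cell viability was then measured by CellTiter-Fluor fluorescence.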
A general note: In qHTS, concentration-response curves come from the screen itself.

Test [2] in a line: Nuclear factor erythroid 2-related factor 2/antioxidant responsive element (Nrf2/ARE) small molecule agonists: luciferase reporter gene qHTS assay in human keratinocytes (AID 1919969). Further: nearly all actives have a fitted effect of over 35% in size. Further: potency means the concentration at half of the fitted maximal effect. A general note: In a reporter assay the amount or activity of a reporter protein is the signal.
Test [3] addresses Gonadotropin-releasing hormone receptor (Homo sapiens) (UniProt P30968). Kind of test: Human gonadotropin-releasing hormone receptor (GnRHR) small molecule agonists, calcium flux assay in GnRHR-HEK293 cells (AID 1920063). Further: nearly all actives have a fitted effect of over 35% in size. Summed up: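 Agonist activity was measured as intracellular calcium flux in HEK293 cells engineered to stably express human GnRHR. After dye loading for 1 hour at 37 C, compounds in DMSO were added and fluorescence was followed for 3 minutes.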
(Calcium flux is commonly read through the fluorescence of an indicator in the cells.)

Test [4] in a line: G protein-coupled receptor (GPCR) small molecule agonists, calcium flux assay: HEK293 wild type cell line counter screen (AID 1920065). Put shortly: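 Seed cells, incubate 18 h (37 C, 5% CO2); add calcium dye, 1 h at 37 C; pin-transfer compounds, ATP control or DMSO; read fluorescence 480/540 nm each second for 3 min.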
A short description of test [5]: p53 small molecule agonists, cell-based qHTS assay with human liver microsomes: qHTS cell viability counter screen (AID 1963579). Further: nearly all actives have a fitted effect of over 45% in size. Further: potency means the concentration at half of the fitted maximal effect. Summed up: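 After the 460/530 nm beta-lactamase read, CellTiter-Glo was added to the same wells and luminescence measured after 30 min at room temperature, giving viability of p53RE-bla cells treated 16 h with compounds plus microsomes and NADPH.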

Test [6] in a line: p53 small molecule agonists, cell-based qHTS assay with rat liver microsomes: qHTS cell viability counter screen (AID 1963580). Further: nearly all actives have a fitted effect of over 45% in size. Further: potency means the concentration at half of the fitted maximal effect. Summed up: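 After the beta-lactamase ratio was read, CellTiter-Glo was added to the same wells and luminescence measured at 30 min; cells had been treated 16 h at 37 C with compounds, rat liver microsomes and NADPH (0.5 mg/mL final each).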
Test [7] is described as follows: p53 small molecule agonists, cell-based qHTS assay: qHTS cell viability counter screen (AID 1963581). Further: nearly all actives have a fitted effect of over 45% in size. Further: potency means the concentration at half of the fitted maximal effect. Put shortly: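 Viability was counter-screened in parallel with the p53 agonist reporter by measuring intracellular ATP luminescence in the same HCT-116 p53RE-bla wells after 16 h compound treatment at 37 C.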
In test [8] the target is 5-hydroxytryptamine receptor 2A (Homo sapiens) (UniProt P28223). As to the kind of experiment: 5-hydroxytryptamine receptor 2A (HTR2A) small molecule antagonists, cell-based qHTS assay (AID 1963586). Further: nearly all actives have a fitted effect of over 45% in size. Summed up:
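CHO cells stably expressing human HTR2A were plated for 18 h at 37 C, then loaded with calcium dye for 1 h. Compounds were preincubated 5 min at room temperature before DOI (4 nM solution) was added. Kinetic fluorescence was read for 3 min.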

The target is the same in test [9]. As to the kind of experiment: 5-hydroxytryptamine receptor 2A (HTR2A) small molecule agonists, cell-based qHTS assay (AID 1963587). Further: nearly all actives have a fitted effect of over 30% in size. Further: potency means the concentration at half of the fitted maximal effect. Summed up:
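CHO cells stably expressing human HTR2A, plated 18 h, loaded with calcium dye 1 h at 37 C. Agonist mode: compounds added and intracellular calcium fluorescence recorded kinetically for 2 min at 1 sec intervals.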

Test [10] deals with Muscarinic acetylcholine receptor M1 (Homo sapiens) (UniProt P11229). As to the kind of experiment: Cholinergic receptor muscarinic 1 (CHRM1) small molecule antagonists, cell-based qHTS assay (AID 1963588). Further: nearly all actives have a fitted effect of over 40% in size. Put shortly: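 Compounds were tested at 15 concentrations in three independent runs. Dye-loaded CHRM1-CHO cells were exposed 5 min at room temperature before stimulation by acetylcholine added at 50nM. Intracellular calcium was read kinetically on FDSS for 3 min.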
Muscarinic acetylcholine receptor M1 (Homo sapiens), sequence (P11229 whole entry, looked up): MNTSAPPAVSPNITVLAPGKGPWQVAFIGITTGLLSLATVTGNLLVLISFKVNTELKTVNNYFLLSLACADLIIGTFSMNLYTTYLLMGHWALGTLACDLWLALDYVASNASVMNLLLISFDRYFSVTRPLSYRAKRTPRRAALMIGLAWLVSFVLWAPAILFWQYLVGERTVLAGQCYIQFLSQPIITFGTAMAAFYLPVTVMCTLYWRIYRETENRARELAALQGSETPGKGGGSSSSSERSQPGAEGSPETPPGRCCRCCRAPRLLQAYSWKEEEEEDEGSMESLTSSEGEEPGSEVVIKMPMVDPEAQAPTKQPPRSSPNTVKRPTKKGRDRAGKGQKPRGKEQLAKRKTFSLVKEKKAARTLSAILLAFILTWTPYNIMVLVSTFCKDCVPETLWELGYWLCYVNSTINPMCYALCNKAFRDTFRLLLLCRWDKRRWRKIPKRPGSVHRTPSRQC

Test [11] has the same target. Kind of test: Cholinergic receptor muscarinic 1 (CHRM1) small molecule agonists, cell-based qHTS assay (AID 1963589). Further: nearly all actives have a fitted effect of over 35% in size. Put shortly: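 Cells were plated and incubated 18 h at 37 C/5% CO2, loaded with calcium dye for 1 h at 37 C, then treated with compounds in DMSO. Fluorescence was recorded kinetically at 1 sec intervals.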
Test [12] deals with Beta-2 adrenergic receptor (Homo sapiens) (UniProt P07550). Kind of test: Adrenergic beta2 receptor (ADRB2) small molecule antagonists, cell-based qHTS assay (AID 1963592). Further: nearly all actives have a fitted effect of over 50% in size. Further: potency means the concentration at half of the fitted maximal effect. Summed up:
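Assay format: CHO-ADRB2 cells, 18-20hr seeding at 37C/5% CO2, then compound plus 1nM isoproterenol agonist mix for 0.5hr RT. Homogeneous time-resolved fluorescence cAMP detection after 1hr, expressed as 665/615 nm ratio.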

Test [13] concerns the target D(2) dopamine receptor (Homo sapiens) (UniProt P14416). Kind of test: Dopamine D2 receptor (DRD2) small molecule agonists, cell-based qHTS assay (AID 1963594). Further: nearly all actives have a fitted effect of over 35% in size. Put shortly:
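HEK293 cells stably expressing human DRD2, pre-treated with PDE inhibitor Ro20-1724 (0.1 mM final) and compound 10 min at room temperature, then stimulated with NKH477 (200nM […]) for 30 min. cAMP read by HTRF (665/620 nm).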

The target is the same in test [14]. Kind of test: Dopamine D2 receptor (DRD2) small molecule antagonists, cell-based qHTS assay (AID 1963595; active means well fitted inhibition curve with a large enough effect in the signal ratio in the repeat runs, with a control signal flat; the % refers to the signal ratio; further: potency means the concentration at half of the fitted maximal effect). Put shortly:
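HEK293 cells stably expressing DRD2 were preincubated with 0.1 mM Ro20-1724, then with compound for 10 min at room temperature. Cells were stimulated with 200 nM NKH477 plus 12 nM quinpirole for 30 min, and cAMP was read by HTRF.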

The nature of test [15]: cAMP Responsive Elements (CRE) small molecule antagonists, cell-based qHTS assay (AID 1963591; active means well fitted inhibition curve with a large enough effect in the signal ratio in the repeat runs, not every such curve was filed as active; the % refers to the signal ratio). Summed up:
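Cells (CRE-bla HEK 293T, DMEM with 10% dialyzed FBS and 25 mM HEPES) are seeded and incubated 18 h. Compounds are added with NKH477 agonist at 0.25 uM final for 3 h, then FRET substrate for 2 h.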

In test [16] the target is KiSS-1 receptor (Homo sapiens) (UniProt Q969F8). Kind of test: Human kisspeptin (KISS1R) small molecule agonists, calcium flux assay in KISS1R-HEK293 cells (AID 1920064; active means well fitted curve in the direction sought with a large enough effect in the repeat runs; an effect the other way counts as inactive or inconclusive). Put shortly:
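Agonist activity is monitored as intracellular calcium rise in engineered HEK293 cells carrying human KISS1R. Cells are dye-loaded for 1 h at 37 C before compound addition, and fluorescence is recorded for 3 min.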

A short description of test [17]: p53 small molecule agonists, cell-based qHTS assay with human liver microsomes (AID 1963577).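 Further: p53 response element beta-lactamase reporter cells with liver microsomes plus NADPH.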 Put shortly: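 Steps: plate p53RE-bla cells, incubate 5 h at 37 C; add compound in DMSO; add microsomes (0.5 mg/mL final) and NADPH (0.5 mg/mL final); incubate 16 h at 37 C; add LiveBLAzer, 2 h RT; read fluorescence.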
A short description of test [18]: p53 small molecule agonists, cell-based qHTS assay with rat liver microsomes (AID 1963578). Summed up: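 Metabolic activation is supplied by rat liver microsomes with NADPH (each 0.5 mg/mL final). p53RE-bla cells incubate with compound 16 h at 37 C; reporter activity is measured by LiveBLAzer fluorescence.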
Test [19] in a line: cAMP Responsive Elements (CRE) small molecule agonists, cell-based qHTS assay (AID 1963590). Summed up: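 Cells carrying a CRE-driven beta-lactamase reporter (HEK 293T) are seeded, incubated overnight (18 h), and treated with test compounds for 3 h at 37 C; reporter activity is then detected with a FRET substrate after 2 h at room temperature.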
Test [20] can be described thus: p53 small molecule agonists, cell-based qHTS assay (AID 1963582; active means well fitted activation curve with a large enough effect in the signal ratio in the repeat runs, not every such curve was filed as active; the % refers to the signal ratio). Summed up:
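Cells carrying a p53-responsive bla reporter are treated with test compounds for 16 h at 37 C; beta-lactamase activity is then detected with LiveBLAzer B/G FRET substrate after 2 h at room temperature.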

Unmarked numbers belong to inactive results. Records with an inconclusive call do not appear. Active and inactive are the calls of the source. Unless noted, the call rests on the fitted dose curve.
On the % scale 0 is the no-effect control and ±100 the full control effect.

D(2) dopamine receptor (Homo sapiens), sequence (P14416 whole entry, looked up): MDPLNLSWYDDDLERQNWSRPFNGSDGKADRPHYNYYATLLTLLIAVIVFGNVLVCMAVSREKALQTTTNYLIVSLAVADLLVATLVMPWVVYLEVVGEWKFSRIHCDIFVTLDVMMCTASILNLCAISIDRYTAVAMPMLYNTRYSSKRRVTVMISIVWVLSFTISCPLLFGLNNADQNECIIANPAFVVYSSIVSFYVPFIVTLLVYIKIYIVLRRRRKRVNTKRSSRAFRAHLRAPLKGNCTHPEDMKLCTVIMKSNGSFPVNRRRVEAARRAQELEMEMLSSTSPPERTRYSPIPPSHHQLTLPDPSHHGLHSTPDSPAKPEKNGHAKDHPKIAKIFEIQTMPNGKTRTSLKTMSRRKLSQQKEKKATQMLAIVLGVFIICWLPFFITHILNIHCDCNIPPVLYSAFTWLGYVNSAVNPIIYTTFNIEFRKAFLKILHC
5-hydroxytryptamine receptor 2A (Homo sapiens), sequence (P28223 whole entry, looked up): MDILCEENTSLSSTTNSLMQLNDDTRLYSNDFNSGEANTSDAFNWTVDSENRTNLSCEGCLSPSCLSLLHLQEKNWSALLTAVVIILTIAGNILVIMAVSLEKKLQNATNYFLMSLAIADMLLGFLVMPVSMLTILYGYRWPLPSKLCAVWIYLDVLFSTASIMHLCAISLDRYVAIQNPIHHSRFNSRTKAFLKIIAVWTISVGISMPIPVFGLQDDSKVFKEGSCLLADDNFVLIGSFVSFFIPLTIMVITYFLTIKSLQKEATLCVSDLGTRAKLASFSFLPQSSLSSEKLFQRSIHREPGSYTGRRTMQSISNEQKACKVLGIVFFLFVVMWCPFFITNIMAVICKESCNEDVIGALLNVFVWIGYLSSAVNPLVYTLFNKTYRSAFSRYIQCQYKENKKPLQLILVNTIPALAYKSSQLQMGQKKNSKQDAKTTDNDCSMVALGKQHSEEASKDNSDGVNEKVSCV
KiSS-1 receptor (Homo sapiens), sequence (Q969F8 whole entry, looked up): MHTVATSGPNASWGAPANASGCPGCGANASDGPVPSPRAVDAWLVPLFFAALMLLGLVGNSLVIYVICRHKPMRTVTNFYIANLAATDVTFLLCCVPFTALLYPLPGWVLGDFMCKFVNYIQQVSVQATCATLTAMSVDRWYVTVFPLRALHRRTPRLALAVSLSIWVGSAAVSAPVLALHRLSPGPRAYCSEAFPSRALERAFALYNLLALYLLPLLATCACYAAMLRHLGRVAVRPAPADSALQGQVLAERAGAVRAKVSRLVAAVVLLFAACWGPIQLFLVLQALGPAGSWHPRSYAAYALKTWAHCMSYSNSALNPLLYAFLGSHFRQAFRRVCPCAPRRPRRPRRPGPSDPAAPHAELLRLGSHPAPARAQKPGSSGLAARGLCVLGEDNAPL
Beta-2 adrenergic receptor (Homo sapiens), sequence (P07550 whole entry, looked up): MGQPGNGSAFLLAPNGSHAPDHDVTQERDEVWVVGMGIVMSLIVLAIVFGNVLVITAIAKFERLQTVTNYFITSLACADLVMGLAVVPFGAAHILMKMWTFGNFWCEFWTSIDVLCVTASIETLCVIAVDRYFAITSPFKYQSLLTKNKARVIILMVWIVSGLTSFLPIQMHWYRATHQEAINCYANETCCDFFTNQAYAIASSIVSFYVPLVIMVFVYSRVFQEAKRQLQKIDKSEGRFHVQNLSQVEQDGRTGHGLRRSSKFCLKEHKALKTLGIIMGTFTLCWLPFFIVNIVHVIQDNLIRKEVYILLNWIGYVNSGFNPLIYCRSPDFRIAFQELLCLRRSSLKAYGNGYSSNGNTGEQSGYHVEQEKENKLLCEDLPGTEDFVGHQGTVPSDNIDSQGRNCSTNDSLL
Gonadotropin-releasing hormone receptor (Homo sapiens), sequence (P30968 whole entry, looked up): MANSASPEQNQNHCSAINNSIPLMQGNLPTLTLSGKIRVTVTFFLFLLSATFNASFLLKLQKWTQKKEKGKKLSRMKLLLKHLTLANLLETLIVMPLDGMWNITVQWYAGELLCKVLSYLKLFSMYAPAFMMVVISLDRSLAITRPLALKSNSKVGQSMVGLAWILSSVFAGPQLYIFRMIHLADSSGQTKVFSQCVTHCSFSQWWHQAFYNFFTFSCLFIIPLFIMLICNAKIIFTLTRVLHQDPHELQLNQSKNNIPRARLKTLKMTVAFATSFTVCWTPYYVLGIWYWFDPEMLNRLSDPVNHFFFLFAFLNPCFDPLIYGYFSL

Regarding `O=C(Nc1ccc(F)cc1F)c1cccnc1Oc1cccc(C(F)(F)F)c1`, the Potency result in test [1], in test [2], in test [3], in test [4], in [5] and in [6] was “inactive” each time. In addition, the Potency entry in test [7], in [8], in [9], in test [10], in test [11] and in test [12] was “inactive” throughout. Also, the Potency entry in test [13] and in [14] was “inactive” throughout.

As to `O=[N+]([O-])c1cccc2cccc([N+](=O)[O-])c12`, the Potency result in test [1], in test [2], in [3], in test [4], in test [5] and in [7] was “inactive” in each case. For the same compound, the Potency result in [9], in test [10], in test [15], in [12] and in [13] was “inactive” throughout.

Take `CCSC(C)CC1CC(=O)C(/C(CC)=N/OC/C=C/Cl)=C(O)C1` (configuration not stated): the Potency entry in test [1], in test [2], in test [16], in [4], in test [17] and in test [18] was “inactive” in each case. In addition, the Potency result in test [5], in test [6], in [7], in test [8], in [9] and in [10] was “inactive” each time. In addition, the Potency entry in [11], in test [19] and in [13] was “inactive” each time.

Consider `CC(C)(C)C(O)C(Oc1ccc(Cl)cc1)n1cncn1` (configuration not stated), for which the Potency entry in test [1], in test [3], in test [4], in test [18], in [5] and in test [7] was “inactive” throughout. The Potency entry in [20], in test [19] and in test [14] was “inactive” each time. Also, the Potency in [2] was 68.6 µM (active).

As for `N#Cc1cc(I)c(O)c(I)c1`, the Potency result in test [1], in [2], in test [3], in test [17], in [18] and in test [8] was “inactive” in each case. The Potency result in [9], in test [10], in [11], in [13] and in test [14] was “inactive” each time.

For the compound `CCOC(=O)/C=C(C)/C=C/C[C@@H](C)CCCC(C)C`, the Potency entry in test [1], in test [16], in test [4], in test [17], in test [18] and in test [5] was “inactive” in each case. The Potency entry in test [6], in [7], in [20], in [9], in [10] and in test [11] was “inactive” each time. Besides, the Potency entry in test [19], in test [15], in [12], in test [13] and in test [14] was “inactive” in each case. Further, in test [2], the Potency was 68.6 µM (active).

Take `Clc1ccc(C2(Cn3cncn3)CC(Br)CO2)c(Cl)c1` (configuration not stated): the Potency entry in test [1], in [2], in test [3], in test [4], in test [18] and in [5] was “inactive” in each case. Moreover, the Potency entry in test [6], in [7], in test [20], in test [10], in test [11] and in test [15] was “inactive” each time. The Potency entry in [12] and in test [13] was “inactive” each time.

`CC(=O)Nc1cc([As](=O)(O)O)ccc1O`: the Potency entry in test [1], in test [2], in test [16], in test [4], in test [17] and in [18] was “inactive” throughout. The Potency result in test [5], in test [6], in test [7], in [9], in [10] and in test [11] was “inactive” each time. For the same compound, the Potency result in test [19], in test [15], in test [12] and in [14] was “inactive” throughout.

As to `CC1(C)CN=C(NN=C(/C=C/c2ccc(C(F)(F)F)cc2)/C=C/c2ccc(C(F)(F)F)cc2)NC1`, the Potency in test [1] was 12.2 µM (active). In addition, the Potency result in test [2], in test [3], in [17], in test [18], in [5] and in [8] was “inactive” in each case. Also, the Potency result in test [9], in [10], in [11], in test [12], in test [13] and in test [14] was “inactive” in each case.

Turning to `CCC(CC)(CNC(=O)CCCO)c1cccc(OC)c1`, the Potency result in test [1], in test [2], in test [16], in test [4], in test [17] and in test [18] was “inactive” throughout. Also, the Potency entry in test [6], in test [7], in test [20], in [8], in test [9] and in test [19] was “inactive” each time. Moreover, the Potency entry in test [15], in test [12], in test [13] and in test [14] was “inactive” throughout.

Consider `CCC[CH2][Sn]([CH2]CCC)([CH2]CCC)[O][Sn]([CH2]CCC)([CH2]CCC)[CH2]CCC`, for which the Potency in [1] is 0.533 µM (active); in test [2] it was 0.533 µM (active); in test [6], 1 µM (active); in [7], 893 nM (active); in test [12], 1.68 µM (active); in [14], 2.12 µM (active). Also, the activation in test [16] is 9.21% [at 6.97 µM]; in [4], 2.41% [at 5.23 µM]; in [17], -15.1% [at 5.99 µM]; in test [18] it was -3.45% [at 5.99 µM]; in test [11] it was 7.77% [at 6.97 µM]; in test [13] it was 2.93% [at 8.39 µM]. The activity, negative = inhibition in test [10] is 0.927% [at 5.58 µM].

In the case of `CCCCc1ccccc1`, the Potency result in [1], in test [2], in test [16], in [4], in test [6] and in [7] was “inactive” each time. In addition, the Potency result in test [8], in test [9], in [10], in [11], in test [19] and in test [15] was “inactive” each time. Further, the Potency result in test [12], in test [13] and in [14] was “inactive” throughout.

On to `[Cl][Hg][c]1ccccc1`, for which the Potency in [1] was 2.73 µM (active); in test [2], 0.969 µM (active); in test [5], 4.58 µM (active); in test [7] it was 2890 nM (active); in [9], 49 µM (active); in test [14], 13.7 µM (active). Moreover, the Potency entry in test [16], in test [4], in test [17], in [8] and in test [10] was “inactive” in each case.
